In PubChem BioAssay AID2641 (National Center for Advancing Translational Sciences (NCATS), 2010):
Where “and” joins values, the source holds several entries; their conditions need not be identical. Equal entries are not always repeated. Calls of active or inactive are those of the source. No rule for the calls is given here.

target: Lysosomal alpha-glucosidase (Homo sapiens) (UniProt P10253); assay: qHTS Assay for Inhibitors of Human alpha-Glucosidase as a Potential Chaperone Treatment of Pompe Disease: Stabilizers of Alpha-Glucosidase Under Thermal Denaturation Conditions; details: Recombinant GAA thermal denaturation, residual activity over time, active compounds read high; at 0.31 µM unless noted
Text: NIH Chemical Genomics Center [NCGC]
NIH Molecular Libraries Probe Production centers Network [MLPCN]
Assay Submitter (PI): Wei Zheng
Alpha-glucosidase is responsible for hydrolysis of terminal, non-reducing 1,4-linked alpha-D-glucose residues with release of alpha-D-glucose. It is a lysosomal hydrolase that is required for the degradation of a small percentage (1-3%) of cellular glycogen in human. Deficiency of this enzyme results in glycogen-storage disease type II (GSDII), also referred to as Pompe disease, an autosomal recessive disorder. Structurally normal glycogen is accumulated in lysosomes and cytoplasm in affected patients, primarily in muscle tissues. Excessive glycogen storage within lysosomes may interrupt normal functioning of other organelles and leads to cellular injury. In turn, this leads to enlargement and dysfunction of the entire organ involved (eg, cardiomyopathy and muscle weakness).
It has reported that the improper folding and trafficking of alpha-glucosidase resulting from the genetic mutations may account for a significant number of Pompe patients. […] We optimized this alpha-glucosidase assay in 1536-well plate format for identifying the novel small molecule inhibitors with the structures other than the sugar analogs in order to develop the new pharmacological chaperones.
This assay involves heating purified alpha-glucosidase (Myozyme) in the presence of inhibitors to observe potential stabilization of the enzyme. This binding assay is an indirect measure of chaperone activity, as stabilization may imply proper folding and trafficking of the enzyme to its functional site. Alpha-glucosidase was pre-incubated with only DMSO or 50x IC50 of compound before being exposed to 68 °C heat inactivation. The heating was measured over time, and it was observed that untreated alpha-glucosidase lost more of its activity over time than enzyme treated with compounds.
Temperature Denature Protocol for alpha-Glucosidase
Assay buffer: 50 mM citric acid (titrated with potassium phosphate to pH 5.0), 0.01% Tween-20
1. Prepare 80X solution alpha-glucosidase solution (3.2 nM*80=[…]) in assay buffer.
2. Divide solution into separate 1.5 ml tubes.
3. For each compound, add 50X IC50:
50x IC50 1-DNJ […]
50x IC50 of the […]
4. Incubate 10 min RT after compound addition.
5. Distribute 10 ul from each tube into PCR tubes.
6. Time course of heating: Heat solutions at 68C for 60 min, taking a set of tubes out at 10, 20, 30, 45, and 60 min, while keeping one set on ice whole time.
7. After heating, take out tubes and place on ice for a minimum of 5 min.
8. Transfer 10 ul solution to 790 ul (1:80 dilution) buffer in 1.5 ml tube.
9. Vortex and take three 20 ul aliquots and put in 384 plate.
10. Add 20 ul substrate solution to each well (100 uM 4-methylumbelliferyl alpha-D-glucopyranoside).
12. Add 25 ul stop solution (1 M NaOH, 1 M glycine pH 10).
13. Detect the assay plate in a ViewLux plate reader (PerkinElmer) with Ex=365 nm and Em=440nm.

Residual activity vs control after 60 min heating, active:
CC(=O)c1ccc(N2CCN(S(=O)(=O)c3cc4c(cc3Cl)NC(=O)C4)CC2)cc1 675%
O=C1Cc2cc(S(=O)(=O)N3CCN(c4ccc(C(=O)O)cc4)CC3)ccc2N1 302%
O=Cc1ccc(N2CCN(S(=O)(=O)c3ccc4c(c3)CC(=O)N4)CC2)cc1 299%
O=C1Cc2cc(S(=O)(=O)N3CCN(c4ccc([N+](=O)[O-])cc4)CC3)ccc2N1 464%
N#Cc1ccc(N2CCN(S(=O)(=O)c3ccc4c(c3)CC(=O)N4)CC2)cc1 480%
OCC1NCC(O)C(O)C1O (stereo not drawn) 421% [at 0.016 µM]
CC(=O)c1ccc(N2CCN(S(=O)(=O)c3ccc4c(c3)CC(=O)N4)CC2)cc1 909% and 724% and 584%
O=C1Cc2cc(S(=O)(=O)N3CCN(c4ccc(O)cc4)CC3)ccc2N1 170%
